According to PubChem BioAssay (NCI):
Several values for one entry are separate records, joined by “and”; a condition that tells them apart may be missing. Equal values may be shown once. Compounds without any hit were thinned out: in the full panel of roughly 83,000, 20% have a hit.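 Step 1: grow cells in 96-well plates. Step 2: add test compound at a single concentration. Step 3: incubate 48 h. Step 4: record percent growth.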 Activity calls are given as the source filed them. The calls were made as follows: active = growth percent below 10; inactive = the rest.

Tested on: MDA-MB-468 breast
Assay: NCI-60 one-dose screen, 48 h (100 = growth as untreated, 0 = no growth, -100 = all killed)
Settings: 10 µM unless noted

Structure (SMILES) | growth
CC[N+](CC)=c1sc2c(s1)C(c1ccc(Cl)cc1)Oc1ccc(Cl)cc1-2 (stereo not given) | -4.17% (active)
COc1cc(C2C(C#N)=C(N)OC3=C2C(=O)c2ccccc2C3=O)cc(OC)c1O (stereo not given) | 106% (inactive)
CC(=O)O[C@H]1[C@H](CC#CC#CC[C@@H]2C[C@]3(C)[C@H]4CC=C5[C@H]6[C@@H](C)[C@H](C)CC[C@]6(C(=O)NCCCCCCCCN)CC[C@@]5(C)[C@]4(C)CC[C@H]3C(C)(C)[C@H]2OC(C)=O)C[C@]2(C)[C@H]3CC=C4[C@H]5[C@@H](C)[C@H](C)CC[C@]5(C(=O)NCCCCCCCCN)CC[C@@]4(C)[C@]3(C)CC[C@H]2C1(C)C | 73.5% (inactive)
O=C(/C=C/c1cccc2ccccc12)c1ccc(NC(=O)c2ccccc2CN2C(=O)c3ccccc3C2=O)cc1 | 51.3% (inactive)
COCc1c(-c2ccc(NC(=O)Nc3cc(C(F)(F)F)ccc3F)c(F)c2)c2c(N)ncnn2c1CN1CCOCC1 | -54.8% (active)
O=C(Nc1ccccc1)Nc1ncnc2c1ncn2-c1ccc(Cl)cc1 | 92.2% (inactive)
O=C(CN1N=C(c2ccc(F)cc2)CCC1=O)Nc1nccs1 | 94.6% (inactive)
Cc1nn(-c2ccccc2)c2c1N=c1s/c(=C\c3ccc(C(F)(F)F)cc3)c(=O)n1CN2 | 44.1% (inactive)
COc1ccc(/C=N/C2=NNC(C)(c3ccccc3O)N2C(Cc2c[nH]c3ccccc23)C(=O)O)cc1 (stereo not given) | -3.81% (active)
Cc1cccc(N2C(=O)/C(=C/C(Cl)=C/c3ccc([N+](=O)[O-])cc3)SC2=S)c1C | 11.6% (inactive)
CC(C)NCC(O)c1ccc(O)c(O)c1 (stereo not given) | 89.3% (inactive) and 104% (inactive) and 97.9% (inactive)
COc1cccc2cc(-c3nc(C4CCC(C(=O)O)CC4)n4ncnc(N)c34)[nH]c12 (stereo not given) | -22.3% (active)
COc1cccc2c1C(=O)c1c(O)c3c(c(O)c1C2=O)C[C@@](O)(/C(C)=N/NC(=O)c1cccc([N+](=O)[O-])c1)C[C@@H]3OC1CC(N)C(O)C(C)O1 (stereo not given in full) | -18.9% (active)
C=C1C(=O)O[C@H]2[C@H]1CC/C(COC(=O)NCc1ccc(OC)c(OC)c1)=C\CC[C@@]1(C)O[C@@H]21 | 24.3% (inactive)
C#Cc1cccc(NC(=O)Nc2cccc(N=C=S)c2)c1 | 106% [8.25 µM] (inactive)
Cc1nc(-c2ccccc2O)ccc1C(=O)N=Nc1c(O)[nH]c2ccc(Br)cc12 | 90.2% (inactive)
O=C(NCCNc1nccc(-c2c(-c3cccc(O)c3)nc3sccn23)n1)Nc1cc(C(F)(F)F)cc(C(F)(F)F)c1 | 57.8% (inactive)
COc1ccc(C(=O)C(CN(C)C)CN(C)C)cc1 | -66.4% (active)
Nc1nccc2c1ccn2-c1cccc(NC(=O)c2ccc(N3CCOCC3)c(C(F)(F)F)c2)c1 | -14.2% (active)
N#CC(C#N)N=Nc1ccc(Cl)cc1 | -17.6% (active)

Structure (SMILES) | growth
O=C(N/N=C\c1ccccc1O)C1CC1 | 102% (inactive)
C=C1C(=O)O[C@H]2[C@H]1CC/C(COC(=O)CSCSCC(=O)OC/C1=C/CC[C@@]3(C)O[C@H]3[C@H]3OC(=O)C(=C)[C@@H]3CC1)=C\CC[C@@]1(C)O[C@@H]21 | -14.2% (active)
O=S(=O)(O)c1ccc(O)c2ccccc12 | 104% (inactive)
COC(=O)/C(CCC=C(C)C)=C1\[C@@H](OC(C)=O)C[C@@]2(C)[C@H]1CC(=O)[C@H]1[C@@]3(C)CC[C@H](NCc4ccccc4)[C@@H](C)[C@@H]3CC[C@@]12C | 87.2% (inactive)
COc1ccc(-c2nnc(SCC(=O)Nc3ccc(C(=O)/C=C/c4ccc(OC)c(OC)c4)cc3)o2)cc1 | 88.7% (inactive)
O=C(Cc1ccc(Nc2ccnc(C(F)(F)F)c2)cc1)N/N=C/c1ccccc1O | 8.1% (active)
CC1(C)OCC2OC3(C(=O)O)OC(C)(C)OC3C2O1 (stereo not given) | 98.5% (inactive)
CNCc1cccc2c1OCCOCCOCCC(C)S(=O)(=O)c1ccc(cc1)-c1cnc(N)c(n1)C(=O)N2 (stereo not given) | 53.1% (inactive)
CN(C)Cc1cn(-c2ncc(-c3ccc(C(F)(F)F)cc3)c(NC3CCCCCC3)n2)nn1 | 82.9% (inactive)
OCc1nnn(-c2ccccc2)c1CO | 125% (inactive)
Nc1nc2ccc(-c3nc4ccc5[nH]ncc5c4c4c3CCC4)cc2s1 | -5.96% (active)
[2H]C([2H])([2H])Oc1ccc(/C=C/C(=O)/C=C(O)/C=C/c2ccc(OC([2H])([2H])[2H])c(OC([2H])([2H])[2H])c2)cc1OC([2H])([2H])[2H] | 1.44% (active)
O=C(Nc1cccc(-c2nc(-c3ccc(NC(=O)c4cccnc4)cc3Cl)no2)c1)Nc1ccc(NC(=O)C2CC2)c(C(F)(F)F)c1 | -72.6% (active)
Cc1nc(Nc2ccccn2)sc1C(=O)/C=C/c1ccc(Cl)cc1 | 16.4% (inactive)
Cc1cnc(N)s1 | 102% (inactive)
O=C(Cc1ccccc1)Nc1cccc(N=Cc2ccccc2O)c1 | 104% (inactive)
Nc1ncc(-c2ccc3ncnc(N4CCc5ccc(Cl)cc54)c3c2)cn1 | -38% (active)
CCOC(=O)/C(=C\c1ccc(-c2ccccc2)cc1)C(C)=O | 95% (inactive)
Cc1ccc(N(CC2=NCCN2)c2cccc(O)c2)cc1 | 93.3% (inactive)
CC(C)N1C(=O)/C(=c2\sc3n(c2=O)C2C(NN=3)N(C)C(=O)N2C)c2ccccc21 (stereo not given) | 37.3% (inactive)
